# NPSR antagonist = blocks cAMP signaling of the human neuropeptide S receptor; CHO-NPSR cells, cAMP TR-FRET, antagonist mode; Q6W5P4; AID 1461; 220,000 tested, 1% active; Potency, µM (doses to about 38.3 µM), inactives show top-dose activity change, negative = inhibition, usual class: inhibitors; further: nearly all actives have a fitted effect of over 50% in size
# Tau fibril ThT = tau fibrillization inhibition (ThT binding); P10636; recombinant tau K18 P301L, heparin-induced fibrillization, ThT fluorescence; Potency, µM (top dose mostly 57.4 µM), for inactives: top-dose activity, negative = inhibition, usual class: inhibitors; 270,000 tested, 2.1% active; AID 1460; further: nearly all actives have a fitted effect of over 55% in size
# Target sequence (P10636 561-689 P618L limits assumed): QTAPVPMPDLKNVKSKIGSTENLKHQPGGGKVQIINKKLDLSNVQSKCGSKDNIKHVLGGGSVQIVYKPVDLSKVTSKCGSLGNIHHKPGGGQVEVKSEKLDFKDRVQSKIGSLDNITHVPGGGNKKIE
#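 Recombinant human tau K18 fragment […] carrying P301L, 15 uM unlabeled plus 0.24 uM Alexa 594-labeled, was fibrillized with 20 uM heparin in 100 mM sodium acetate pH 7 for 6 hr at 37 C; 30 uM ThT fluorescence read after 1 hr.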
# Tau fibril FP = inhibitors of human tau fibril formation. K18 P301L tau heparin fibrillization, Alexa594 FP, 6 h. AID 1468. Potency, µM (doses to about 57.7 µM), for inactives: at the top dose activity, negative = inhibition, actives largely listed as inhibitors. 280,000 tested, 0.39% active; further: nearly all actives have a fitted effect of over 55% in size
#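 Steps: dispense K18 P301L tau (15 uM plus 0.24 uM Alexa 594 tracer, final) in pH 7 sodium acetate; add compound; add heparin (20 uM final); incubate 6 hr, 37 C; add ThT (30 uM final); after 1 hr ambient, read FP.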
# HPGD block = inhibitors of human 15-hydroxyprostaglandin dehydrogenase (HPGD); Potency, µM, inactives show at the highest dose activity change, negative = inhibition, actives largely listed as inhibitors; purified HPGD, NADH fluorescence kinetic, PGE2 substrate; 150,000 tested, 4.3% active; AID 894; P15428; active means well fitted inhibition curve with a large enough effect, not every such curve was filed as active; inconclusive means small, poorly fitted or top-dose-only effect, or another doubt; inactive means no such curve, though single readings can be large or run the other way
#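 NADH formation kinetics: reaction with 30 uM PGE2 and 1 mM NAD+ (final), 20 nM enzyme, Tris-HCl pH 8 with Tween 20, after 15 min compound preincubation at room temperature. Fluorescence change, last versus first of five reads.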
# Tau fluor counter = counter-screen for tau fibril formation inhibitors | tau K18 P301L (four-repeat tau fragment) Alexa594 fluorescence, heparin fibrillization | 280,000 tested, 0.93% active | AID 1463 | Potency, µM (series often up to 57.7 µM), without a hit: top-dose activity change, negative = decrease; further: nearly all actives have a fitted effect of over 55% in size
#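 Human K18 P301L tau (15 uM unlabeled plus 0.24 uM Alexa 594-labeled, final) in 100 mM sodium acetate pH 7 was mixed with compound and 20 uM heparin and incubated 6 hr at 37 C.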
# ALDH1A1 block = inhibitors of human aldehyde dehydrogenase 1A1; P00352; AID 1030; Potency, µM (doses to about 75.3 µM), for the others: at the highest dose activity, negative = inhibition, usual class: inhibitors; 220,000 tested, 7.3% active; Purified ALDH1A1, NADH fluorescence, propionaldehyde substrate; active means well fitted inhibition curve with a large enough effect, not every such curve was filed as active; inconclusive means small, poorly fitted or top-dose-only effect, or another doubt; inactive means no such curve, though single readings can be large or run the other way;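 further: plate controls were no enzyme wells and a reference inhibitor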
# Target sequence (P00352 whole entry, looked up): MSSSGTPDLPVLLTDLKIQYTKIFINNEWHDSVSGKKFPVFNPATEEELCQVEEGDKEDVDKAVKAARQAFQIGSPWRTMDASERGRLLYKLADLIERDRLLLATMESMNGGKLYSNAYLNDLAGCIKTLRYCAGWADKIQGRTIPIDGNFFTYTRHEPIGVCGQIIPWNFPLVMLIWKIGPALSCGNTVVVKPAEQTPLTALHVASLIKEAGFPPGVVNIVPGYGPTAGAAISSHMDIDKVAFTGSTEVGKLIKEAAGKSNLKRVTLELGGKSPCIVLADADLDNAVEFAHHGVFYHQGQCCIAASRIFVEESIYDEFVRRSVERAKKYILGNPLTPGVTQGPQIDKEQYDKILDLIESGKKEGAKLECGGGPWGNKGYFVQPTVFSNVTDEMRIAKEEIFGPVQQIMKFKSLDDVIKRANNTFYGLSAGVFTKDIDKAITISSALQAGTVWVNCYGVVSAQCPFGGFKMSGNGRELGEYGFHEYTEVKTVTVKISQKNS
# The depositor's hits bear a star; ? = inconclusive; nt = not tested or not shown; [ ] = remark or other dose. Only some compounds are listed: those with a hit (about 9.5% of all), similar ones and a draw of the others. Unless noted, the call rests on the fitted dose curve; in most records, active means well fitted curve in the direction sought with a large enough effect; inconclusive means small, poorly fitted or top-dose-only effect, or another doubt; inactive means no such curve, though single readings can be large; an effect the other way counts as inactive or inconclusive. Unless noted, on the % scale 0 is the no-effect control and ±100 the full control effect; potency means the concentration at half of the fitted maximal effect.
SMILES,NPSR antagonist,Tau fibril ThT,Tau fibril FP,HPGD block,Tau fluor counter,ALDH1A1 block
COc1cccc(Nc2ncnc3c2cnn3-c2cccc(C)c2)c1,?,-3%,?,?,?,?
CCN(CC)c1ccc(C2=NNC(=O)CC2C)cc1[N+](=O)[O-] (stereo unspecified),-11%[46.1 µM],?,2%,-14%,-14%,13µM*
O=C1c2ccccc2C(=O)N1CCCCN(C(=O)c1ccc(Cl)s1)c1ccc(Cl)cc1,-48%,5%,6%,-17%,-5%,4.5µM*
CCOC(=O)c1ccc(-c2c(C(=O)OCC)oc3cc(O)c(CC)cc3c2=O)o1,?,?,-12%,-17%,-27%,10µM*
OCC(O)/C=N/Nc1nc2ccccc2s1 (stereo unspecified),9%,-9%,5%,nt,-1%,4%
CC(C)(C)C(=O)NC(NC(=S)Nc1sc2c(c1C#N)CCCC2)C(Cl)(Cl)Cl (stereo unspecified),?,?,11%,?,?,6.3µM*
Cc1ccc(C(=O)N/N=C2\CC3CC=CC23)c(C)c1 (stereo unspecified),13%,1%,4%,nt,2%,5%
CC(C)CCn1cnc2c(sc3nc4c(cc32)CSC(C)(C)C4)c1=O,-11%,-9%,-1%,-10%,-14%,1.8µM*
O=C(CSc1ccc2c(c1)OCCO2)NCc1ccccc1,3%,-2%,1%,nt,-6%,-10%
C=CCNC(=S)NN=C1CCCCCCC1,-57%,6%,-5%,nt,2%,0.89µM*
O=C(CCn1ccnc1)Nc1ccc2ccccc2c1,7%,0%,3%,nt,3%,-3%
O=C(CSc1nnc(-c2ccco2)n1Cc1ccccc1)OC1CCCCC1,-25%[46.1 µM],-17%,-2%,25µM*,-9%,?
O=C(O)c1cc(NN=Nc2cccc([N+](=O)[O-])c2)cc([N+](=O)[O-])c1,21%,?,-2%,nt,-23%,20µM*
COc1ccc(-c2csc(Nc3ccc(S(=O)(=O)Nc4cc(C)on4)cc3)n2)cc1C,-51%,13µM*,13%,nt,?,?
O=C(CSc1nc2[nH]ncc2c(=O)[nH]1)c1ccc(Cl)cc1,-2%,-6%,2%,nt,-8%,2.5µM*
CCOc1cc(S(=O)(=O)N(Cc2ccccc2)Cc2ccccc2)c(OCC)cc1-n1cnnn1,?,-1%,6%,?,-7%,?
CCOC(=O)/C(C#N)=C/c1c(N2CCN(Cc3ccc4c(c3)OCO4)CC2)nc2c(C)cccn2c1=O,?,-12%,3%,nt,-14%,0.71µM*
O=C1c2ccccc2CC1Sc1nnc(-c2ccncc2)o1 (stereo unspecified),-6%[46.1 µM],?,5%,?,-5%,1µM*
COC(=O)NC(c1ccc(F)cc1)C(C(C)=O)C(=O)OC (stereo unspecified),nt,0%[11.5 µM],0%[11.6 µM],nt,-7%[11.6 µM],28%[13.5 µM]
C=CCNC(=O)c1sc(-c2ccccc2)nc1C,-4%,-10%,2%,nt,-10%,5%
O=c1[nH]c(-[n+]2ccccc2)c(/C=N/NC([S-])=Nc2ccccc2)s1,15%,28µM*,?,nt,-23%,20µM*
Cn1c(Cn2nnc3ccccc32)nnc1SCC(=O)N1c2ccccc2CCc2ccccc21,-20%[46.1 µM],-12%,1%,-1%,-5%,8.9µM*
O=C(/C=C/Nc1ccc(S(=O)(=O)Nc2ncccn2)cc1)c1ccc2ccccc2c1,19%[7.67 µM],5%,-9%,nt,-5%,nt
O=C(Cc1ccccc1)NC(=S)Nc1ccc2oc(-c3ccccc3)nc2c1,-41%,1%,?,?,-28%,22µM*
Cc1ccc2oc(=O)c3cnn(CC(=O)N(C)c4ccc(F)cc4)c3c2c1,nt,1%,-3%,nt,-7%,nt
SMILES,NPSR antagonist,Tau fibril ThT,Tau fibril FP,HPGD block,Tau fluor counter,ALDH1A1 block
CCCCNC(=O)c1ccc2c(c1)ncn2-c1cc(OC)ccc1OC,nt,0%,4%,nt,-4%,nt
O=[N+]([O-])c1ccc(NC(=S)NCCc2ccccc2)cc1,-10%,?,?,-10%,13µM*[quencher],?
O=C(CSc1nnnn1C1CCCC1)Nc1cccc(NC(=O)c2ccco2)c1,-10%[46.1 µM],-7%,-7%,-6%,-16%,?
COc1cc(/C=C2\SC(c3ccc(C)cc3)=NC2=O)cc(OC)c1O,2µM*,5µM*,?,22µM*,?,?
O=C(/C=C/c1ccco1)NCc1ccc2c(c1)OCO2,6%,?,?,nt,-16%,20µM*
O=C(/C=C/c1ccc(F)cc1)c1ccc(N2CCOCC2)cc1,11%,?,-12%,nt,-20%,7%
CCOc1ccccc1C(=O)NC1CC2CCCC(C1)N2Cc1nnnn1Cc1ccco1 (stereo unspecified),-2%[7.67 µM],?,4%,0%,-14%,1µM*
Cc1cc2nc(CS)[nH]c2cc1C,2%,32µM*,-3%,nt,-26%,nt
CNCC(=O)NCC(=O)N[C@@H](Cc1ccccc1)C(=O)N[C@@H](CC(C)C)C(=O)O,nt,4%,-2%,nt,-1%,-4%
C(=N\Nc1nc(N2CCOCC2)nc(N2CCOCC2)n1)/c1ccncc1,-9%[46.1 µM],-6%,-3%,-6%,0%,-4%
COc1cc(C)c2c(c1C=O)Oc1c(c(C)c(O)c3c1C(O)OC3=O)OC2=O (stereo unspecified),-18%,14µM*,25µM*,20µM*,?,-14%
CC(C)c1ccc(NS(=O)(=O)c2ccc3[nH]cc(C(=O)NC4CCCCC4)c(=O)c3c2)cc1,nt,?,3.5µM*,nt,?,nt
Cc1ccc2c(c1)C(c1ccc(F)cc1)N(C(=O)C(C)C)CC(=O)N2 (stereo unspecified),nt,-3%,-7%,nt,-14%,nt
CCn1cc(/C=C/C(=O)Nc2ccn(Cc3c(F)c(F)cc(F)c3F)n2)cn1,-9%,22µM*,?,?,-9%,?
O=C(O)CCC(O)=C1S(=O)(=O)OCCOS1(=O)=O,nt,nt,nt,-5%,nt,8%[13.5 µM]
CN1C(=O)CC(N2CCN(c3ccc(Cl)cc3)CC2)C1=O (stereo unspecified),20%,11%,1%,?,1%,2%
COc1cc(C(=O)Nc2c(C)cc(C)cc2C)c([N+](=O)[O-])cc1OC,4%,3%,2%,-5%,12%,6%
CCCn1c(C)nc2c(NCCN(C(C)C)C(C)C)nc(C)nc21,nt,-6%,1%,0%,-9%,3%
O=C(/C=C/c1cccc(Cl)c1)Nc1ncccn1,6%,-10%,3%,-16%,-3%,-6%
CN(C)c1ccc(Nc2nc(N)c([N+](=O)[O-])c(N3CCOCC3)n2)cc1,-23%,16µM*,7%,-10%,?,-42%
C/C=C(\CS(=O)(=O)c1ccccc1)S(=O)(=O)c1ccccc1,-3%[46.1 µM],-13%,-7%,-12%,-6%,8.9µM*
O=C(Nc1ccc(O)c(-c2nc3ccccc3s2)c1)c1cccs1,-36%,5%,0%,-12%,-1%,3%
